The subject of one assay is IMR-90. Nature of the assay: relative cell viability (ATPlite) vs untreated control (fraction); higher = less toxic. The following applies: 1 µM; 72 h.
Assay [1] concerns K562. The description is as above. The following applies: 1 µM; 72 h.
In assay [2] the test system is K562. Kind of assay: relative cell viability (ATPlite) vs untreated control, with imatinib (fraction); higher = less toxic. The following applies: 1 µM; 72 h; imatinib 0.125 µM. On the technique in general: In ATP-based viability assays light output follows the ATP content of the culture.

Relative cell viability data for nine molecules are collected here from the supplement of paper PMC4100887.

± gives the standard deviation of the averaged measurements.

In the case of `c1ccc2c(-c3ccncc3)c[nH]c2c1` [Rho Kinase Inhibitor III, Rockout], the relative cell viability with IMR-90 worked out at 0.814 ± 0.19; with K562 [1] it was 0.833 ± 0.097; in the assay on K562 [2], 0.683 ± 0.029.
`COc1ccc(CNC(=O)Nc2ncc([N+](=O)[O-])s2)cc1` [GSK-3b Inhibitor VIII]: the relative cell viability was determined as 0.978 ± 0.09 in the assay with IMR-90, 0.82 ± 0.048 in the assay with K562 [1] and 0.713 ± 0.049 in the assay with K562 [2].
On the same counts, the results for `CC(C)n1cnc2c(NCc3ccccc3)nc(NCCCO)nc21` [Bohemine] are 1.03 ± 0.066, 0.9 ± 0.074 and 0.797 ± 0.029.
As to `CCCC(=O)Oc1ccc2[nH]c(C(=O)c3cc4ccccc4[nH]3)cc2c1` [PDGF Receptor Tyrosine Kinase Inhibitor II], the relative cell viability in the assay on IMR-90 is 1.01 ± 0.064; in the assay on K562 [1], 0.812 ± 0.097; in the assay on K562 [2] it was 0.77 ± 0.025.
For `O=C1Cc2c([nH]c3ccc([N+](=O)[O-])cc23)-c2ccccc2N1` [Alsterpaullone], in that order: 0.946 ± 0.067, 0.906 ± 0.074 and 0.812 ± 0.026.
Take `CO[C@H]1C[C@@H]2CC[C@@H](C)[C@@](O)(O2)C(=O)C(=O)N2CCCC[C@H]2C(=O)O[C@H]([C@H](C)C[C@@H]2CC[C@@H](O)[C@H](OC)C2)CC(=O)[C@H](C)/C=C(\C)[C@@H](O)[C@@H](OC)C(=O)[C@H](C)C[C@H](C)/C=C/C=C/C=C/1C` [Rapamycin]: the relative cell viability with IMR-90 amounted to 0.598 ± 0.075; in the assay on K562 [1], 0.585 ± 0.032; in the assay with K562 [2] it was 0.481 ± 0.036.
For `O=[N+]([O-])c1ccc(-c2nc(-c3ccc(F)cc3)c(-c3ccncc3)[nH]2)cc1`, in that order: 1.05 ± 0.089, 0.774 ± 0.031 and 0.693 ± 0.039.
For `O=C(Nc1ccncc1)Nc1c(Cl)cc(Cl)cc1Cl` [Rho Kinase Inhibitor II], in that order: 1.08 ± 0.11, 0.856 ± 0.056 and 0.743 ± 0.03.
As for `Cn1c2ccccc2c2c3c(c4c5ccccc5n(CCC#N)c4c21)CNC3=O`, the relative cell viability was found to be 1.03 ± 0.093 in the assay on IMR-90, 0.854 ± 0.1 in the assay with K562 [1] and 0.739 ± 0.048 in the assay with K562 [2].
